B1: unnamed (peptide)
chain: YVRRRPRVRLEPLLS

These binders were tested against AgAbp1 (assay: SPOT peptide array binding signal intensity (averaged, normalized) (arbitrary units (background-subtracted, floor 0; scale differs between SH3 domains)); higher = stronger binding of the SH3 domain to the peptide).
How it was run: (§1)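 GST-SH3 fusions from four yeast species, purified on glutathione Sepharose, were incubated at 10 μg/ml overnight at 4°C on membranes of synthetic 15-mer peptides in which cysteines were replaced with serines. Binding signal is the normalized, background-subtracted spot intensity averaged over replicates, in domain-specific arbitrary units.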
For B1, the “SPOT peptide array binding signal intensity” value was 116.

These binders were tested against AgBbc1 in the same assay as above.
How it was run: as §1
B1 was tested, and the “SPOT peptide array binding signal intensity” value was 30.5.

These binders were tested against AgBem1-D1 in the same assay as above.
How it was run: as §1
For B1, the “SPOT peptide array binding signal intensity” value was 62.5.

Each binder was assayed against AgBzz1-D1 in the same assay as above.
How it was run: as §1
In the case of B1, the “SPOT peptide array binding signal intensity” value is reported as 152.

These binders were tested against AgBzz1-D2 in the same assay as above.
How it was run: as §1
For B1, the “SPOT peptide array binding signal intensity” value was 91.5.

Each binder was assayed against AgCyk3 in the same assay as above.
How it was run: as §1
With B1 the “SPOT peptide array binding signal intensity” value was 6.5.

These binders were tested against AgFus1 in the same assay as above.
How it was run: as §1
For B1, the “SPOT peptide array binding signal intensity” value was 928.

These binders were tested against AgHof1 in the same assay as above.
How it was run: as §1
B1 was tested, and the “SPOT peptide array binding signal intensity” value was 35.

These binders were tested against AgHse1 in the same assay as above.
How it was run: as §1
In the case of B1, the “SPOT peptide array binding signal intensity” value is reported as 936.

The binders below were run against AgLsb1 in the same assay as above.
How it was run: as §1
With B1 the “SPOT peptide array binding signal intensity” value was 17.2.

What follows are binders tested against AgLsb4 in the same assay as above.
How it was run: as §1
For B1, the “SPOT peptide array binding signal intensity” value was 138.

Each binder was assayed against AgMyo5 in the same assay as above.
How it was run: as §1
In the case of B1, the “SPOT peptide array binding signal intensity” value is reported as 6.

Each binder was assayed against AgNbp2 in the same assay as above.
How it was run: as §1
B1 was tested, and the “SPOT peptide array binding signal intensity” value was 424.

Each binder was assayed against AgRvs167 in the same assay as above.
How it was run: as §1
With B1 the “SPOT peptide array binding signal intensity” value was 14.1.

What follows are binders tested against AgSho1 in the same assay as above.
How it was run: as §1
In the case of B1, the “SPOT peptide array binding signal intensity” value is reported as 263.

Each binder was assayed against AgSla1-D1-D2 in the same assay as above.
How it was run: as §1
For B1, the “SPOT peptide array binding signal intensity” value was 258.

Each binder was assayed against AgSla1-D3 in the same assay as above.
How it was run: as §1
For B1, the “SPOT peptide array binding signal intensity” value was 15.8.

Each binder was assayed against CaAbp1-D1 in the same assay as above.
How it was run: as §1
B1 was tested, and the “SPOT peptide array binding signal intensity” value was 603.

What follows are binders tested against CaAbp1-D2 in the same assay as above.
How it was run: as §1
B1 was tested, and the “SPOT peptide array binding signal intensity” value was 652.

Each binder was assayed against CaBbc1 in the same assay as above.
How it was run: as §1
In the case of B1, the “SPOT peptide array binding signal intensity” value is reported as 150.

The binders below were run against CaBem1-D1 in the same assay as above.
How it was run: as §1
For B1, the “SPOT peptide array binding signal intensity” value was 81.5.

The binders below were run against CaBzz1-D1 in the same assay as above.
How it was run: as §1
B1 was tested, and the “SPOT peptide array binding signal intensity” value was 184.

These binders were tested against CaBzz1-D2 in the same assay as above.
How it was run: as §1
With B1 the “SPOT peptide array binding signal intensity” value was 108.

These binders were tested against CaCyk3 in the same assay as above.
How it was run: as §1
For B1, the “SPOT peptide array binding signal intensity” value was 45.5.

Each binder was assayed against CaFus1 in the same assay as above.
How it was run: as §1
With B1 the “SPOT peptide array binding signal intensity” value was 589.

The binders below were run against CaHof1 in the same assay as above.
How it was run: as §1
B1 was tested, and the “SPOT peptide array binding signal intensity” value was 0.75.

These binders were tested against CaHse1 in the same assay as above.
How it was run: as §1
For B1, the “SPOT peptide array binding signal intensity” value was 107.

Each binder was assayed against CaLsb1 in the same assay as above.
How it was run: as §1
For B1, the “SPOT peptide array binding signal intensity” value was 0.75.

What follows are binders tested against CaLsb4 in the same assay as above.
How it was run: as §1
With B1 the “SPOT peptide array binding signal intensity” value was 164.

The binders below were run against CaMyo5 in the same assay as above.
How it was run: as §1
In the case of B1, the “SPOT peptide array binding signal intensity” value is reported as 8.25.

The binders below were run against CaNbp2 in the same assay as above.
How it was run: as §1
With B1 the “SPOT peptide array binding signal intensity” value was 887.

These binders were tested against CaRvs167 in the same assay as above.
How it was run: as §1
B1 was tested, and the “SPOT peptide array binding signal intensity” value was 23.8.

Each binder was assayed against CaRvs167-3 in the same assay as above.
How it was run: as §1
For B1, the “SPOT peptide array binding signal intensity” value was 82.6.

What follows are binders tested against CaSho1 in the same assay as above.
How it was run: as §1
B1 was tested, and the “SPOT peptide array binding signal intensity” value was 898.

What follows are binders tested against CaSla1-D1-D2 in the same assay as above.
How it was run: as §1
For B1, the “SPOT peptide array binding signal intensity” value was 114.

Each binder was assayed against CaSla1-D3 in the same assay as above.
How it was run: as §1
For B1, the “SPOT peptide array binding signal intensity” value was 5.25.

Each binder was assayed against ScAbp1 in the same assay as above.
How it was run: as §1
For B1, the “SPOT peptide array binding signal intensity” value was 128.

What follows are binders tested against ScBbc1 in the same assay as above.
How it was run: as §1
With B1 the “SPOT peptide array binding signal intensity” value was 24.8.

The binders below were run against ScBem1-D1 in the same assay as above.
How it was run: as §1
With B1 the “SPOT peptide array binding signal intensity” value was 46.5.

Each binder was assayed against ScBzz1-D1 in the same assay as above.
How it was run: as §1
In the case of B1, the “SPOT peptide array binding signal intensity” value is reported as 58.5.

The binders below were run against ScBzz1-D2 in the same assay as above.
How it was run: as §1
B1 was tested, and the “SPOT peptide array binding signal intensity” value was 117.

What follows are binders tested against ScCyk3 in the same assay as above.
How it was run: as §1
In the case of B1, the “SPOT peptide array binding signal intensity” value is reported as 79.5.

The binders below were run against ScFus1 in the same assay as above.
How it was run: as §1
B1 was tested, and the “SPOT peptide array binding signal intensity” value was 706.

What follows are binders tested against ScHof1 in the same assay as above.
How it was run: as §1
B1 was tested, and the “SPOT peptide array binding signal intensity” value was 0.5.

What follows are binders tested against ScHse1 in the same assay as above.
How it was run: as §1
In the case of B1, the “SPOT peptide array binding signal intensity” value is reported as 2260.

These binders were tested against ScLsb1 in the same assay as above.
How it was run: as §1
For B1, the “SPOT peptide array binding signal intensity” value was 22.5.

What follows are binders tested against ScLsb2 in the same assay as above.
How it was run: as §1
B1 was tested, and the “SPOT peptide array binding signal intensity” value was 8.

Each binder was assayed against ScLsb3 in the same assay as above.
How it was run: as §1
For B1, the “SPOT peptide array binding signal intensity” value was 558.

The binders below were run against ScLsb4 in the same assay as above.
How it was run: as §1
For B1, the “SPOT peptide array binding signal intensity” value was 29.5.

These binders were tested against ScMyo3 in the same assay as above.
How it was run: as §1
B1 was tested, and the “SPOT peptide array binding signal intensity” value was 6.25.

These binders were tested against ScMyo5 in the same assay as above.
How it was run: as §1
B1 was tested, and the “SPOT peptide array binding signal intensity” value was 3.

The binders below were run against ScNbp2 in the same assay as above.
How it was run: as §1
With B1 the “SPOT peptide array binding signal intensity” value was 548.

What follows are binders tested against ScPex13 in the same assay as above.
How it was run: as §1
In the case of B1, the “SPOT peptide array binding signal intensity” value is reported as 18.2.

Each binder was assayed against ScRvs167 in the same assay as above.
How it was run: as §1
B1 was tested, and the “SPOT peptide array binding signal intensity” value was 30.8.

What follows are binders tested against ScSho1 in the same assay as above.
How it was run: as §1
In the case of B1, the “SPOT peptide array binding signal intensity” value is reported as 1070.

What follows are binders tested against ScSla1-D1-D2 in the same assay as above.
How it was run: as §1
In the case of B1, the “SPOT peptide array binding signal intensity” value is reported as 309.

Each binder was assayed against ScSla1-D3 in the same assay as above.
How it was run: as §1
B1 was tested, and the “SPOT peptide array binding signal intensity” value was 29.9.

Each binder was assayed against SpAbp1-D1 in the same assay as above.
How it was run: as §1
In the case of B1, the “SPOT peptide array binding signal intensity” value is reported as 252.

Each binder was assayed against SpBbc1 in the same assay as above.
How it was run: as §1
B1 was tested, and the “SPOT peptide array binding signal intensity” value was 23.2.

These binders were tested against SpBzz1-D1 in the same assay as above.
How it was run: as §1
With B1 the “SPOT peptide array binding signal intensity” value was 125.
